Laboratory results from ChEMBL document CHEMBL3988442, “University of Dundee, Small-Polar-MMV Screening Library” (2021).
For some of these results: Results with a measured potency or affinity are listed apart.

What was measured:
Design in all cases: scale not given: direction of the effect not stated beside the values
[1] = molecular target: Protein translocase subunit SecA (Escherichia coli (strain K12)) (UniProt P10408); assay: Assay to Identify E. coli SecA ATPase Inhibitors; format: functional; settings: 30 µM
Protein translocase subunit SecA (Escherichia coli (strain K12)), sequence (P10408 whole entry): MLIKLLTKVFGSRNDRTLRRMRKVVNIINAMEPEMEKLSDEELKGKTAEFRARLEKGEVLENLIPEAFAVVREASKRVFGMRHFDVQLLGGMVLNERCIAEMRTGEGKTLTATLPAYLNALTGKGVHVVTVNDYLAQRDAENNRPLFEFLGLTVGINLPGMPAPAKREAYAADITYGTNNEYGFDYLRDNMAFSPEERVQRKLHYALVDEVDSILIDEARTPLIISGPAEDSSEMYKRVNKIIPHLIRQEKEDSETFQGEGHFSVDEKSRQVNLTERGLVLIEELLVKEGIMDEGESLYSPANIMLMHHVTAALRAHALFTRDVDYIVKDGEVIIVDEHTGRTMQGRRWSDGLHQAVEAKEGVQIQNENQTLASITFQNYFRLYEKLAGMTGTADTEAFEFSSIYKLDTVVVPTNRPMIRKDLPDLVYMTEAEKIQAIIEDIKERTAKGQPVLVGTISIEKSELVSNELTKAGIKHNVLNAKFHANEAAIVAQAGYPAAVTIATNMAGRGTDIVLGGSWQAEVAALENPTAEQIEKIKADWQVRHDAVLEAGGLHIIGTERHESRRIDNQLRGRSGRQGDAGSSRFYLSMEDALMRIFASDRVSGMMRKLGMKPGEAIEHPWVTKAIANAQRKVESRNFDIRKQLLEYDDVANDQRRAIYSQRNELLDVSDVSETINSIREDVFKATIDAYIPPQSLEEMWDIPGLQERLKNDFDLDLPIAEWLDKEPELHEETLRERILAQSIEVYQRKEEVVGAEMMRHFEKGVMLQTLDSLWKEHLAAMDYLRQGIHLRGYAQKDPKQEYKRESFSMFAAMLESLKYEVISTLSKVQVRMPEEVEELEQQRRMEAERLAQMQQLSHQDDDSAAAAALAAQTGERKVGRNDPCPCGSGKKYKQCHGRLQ

[2] = molecular target: T1, Ubiquitin-activating enzyme e1, putative (Leishmania donovani (strain BPK282A1)) (UniProt E9BSI1); assay: Leishmania donovani Ubiquitin Activating Enzyme (LdE1); format: functional; settings: 30 µM
T1 sequence (whole entry): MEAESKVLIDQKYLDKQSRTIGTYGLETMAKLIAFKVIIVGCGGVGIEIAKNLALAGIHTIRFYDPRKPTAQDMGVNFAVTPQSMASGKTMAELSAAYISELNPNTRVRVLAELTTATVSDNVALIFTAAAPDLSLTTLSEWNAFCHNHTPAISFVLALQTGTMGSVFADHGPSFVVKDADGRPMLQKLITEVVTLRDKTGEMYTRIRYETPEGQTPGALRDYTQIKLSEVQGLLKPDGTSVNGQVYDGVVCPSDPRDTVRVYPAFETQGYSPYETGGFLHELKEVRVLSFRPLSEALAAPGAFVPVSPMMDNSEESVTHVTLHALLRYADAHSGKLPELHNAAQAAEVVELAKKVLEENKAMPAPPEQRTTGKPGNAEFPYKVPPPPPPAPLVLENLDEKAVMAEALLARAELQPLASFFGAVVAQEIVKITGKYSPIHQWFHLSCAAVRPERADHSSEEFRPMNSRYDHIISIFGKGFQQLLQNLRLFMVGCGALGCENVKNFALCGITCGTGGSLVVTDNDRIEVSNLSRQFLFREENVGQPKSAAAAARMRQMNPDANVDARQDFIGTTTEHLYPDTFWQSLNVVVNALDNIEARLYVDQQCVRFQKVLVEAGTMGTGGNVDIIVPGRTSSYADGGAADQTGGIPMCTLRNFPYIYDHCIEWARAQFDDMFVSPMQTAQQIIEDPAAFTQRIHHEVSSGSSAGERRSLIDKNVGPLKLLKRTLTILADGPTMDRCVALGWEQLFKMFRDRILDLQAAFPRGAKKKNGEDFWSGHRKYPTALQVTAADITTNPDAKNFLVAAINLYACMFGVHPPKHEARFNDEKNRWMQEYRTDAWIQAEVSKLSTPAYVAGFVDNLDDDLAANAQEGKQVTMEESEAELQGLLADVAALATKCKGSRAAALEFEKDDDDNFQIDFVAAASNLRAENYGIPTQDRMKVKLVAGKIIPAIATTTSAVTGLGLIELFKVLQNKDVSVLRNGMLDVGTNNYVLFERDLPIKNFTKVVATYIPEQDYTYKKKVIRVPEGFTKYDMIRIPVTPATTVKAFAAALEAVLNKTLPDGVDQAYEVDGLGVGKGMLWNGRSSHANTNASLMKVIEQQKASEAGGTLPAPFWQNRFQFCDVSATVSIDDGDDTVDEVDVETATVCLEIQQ

[3] = molecular target: AMP-activated protein kinase, AMPK (Homo sapiens) (UniProt P54646+O43741+P54619+Q9UGJ0+Q9Y478+Q13131+Q9UGI9); assay: AMP-dependent Kinase enzyme assay. An in vitro enzyme assay that detects ADP turnover that is directly proportional to AMPK activity. This uses naive AMPK that is activated during the assay with MK-8722; format: functional; settings: 30 µM
[4] = molecular target: Sialic acid-binding Ig-like lectin 9 (Homo sapiens) (UniProt Q9Y336); assay: Hs-Siglec9 ALPHAscreen SOP 20170721; settings: 10 µM
Sialic acid-binding Ig-like lectin 9 (Homo sapiens), sequence (Q9Y336 whole entry): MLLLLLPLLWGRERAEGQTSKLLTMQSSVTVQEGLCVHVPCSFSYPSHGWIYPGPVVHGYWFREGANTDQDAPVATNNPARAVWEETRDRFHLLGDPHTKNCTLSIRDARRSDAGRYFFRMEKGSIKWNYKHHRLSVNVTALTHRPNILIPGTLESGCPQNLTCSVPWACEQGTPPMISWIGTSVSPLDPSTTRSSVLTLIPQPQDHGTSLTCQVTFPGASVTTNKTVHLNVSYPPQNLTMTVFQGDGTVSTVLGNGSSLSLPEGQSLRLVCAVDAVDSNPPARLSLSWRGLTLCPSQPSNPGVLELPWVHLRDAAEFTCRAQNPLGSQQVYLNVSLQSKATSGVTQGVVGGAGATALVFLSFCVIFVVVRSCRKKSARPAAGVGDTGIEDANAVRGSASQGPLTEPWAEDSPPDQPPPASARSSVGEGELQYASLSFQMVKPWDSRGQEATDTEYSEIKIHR

Trypanosoma cruzi = assay: Trypanosoma cruzi phosphomannomutase and mannose-1-phosphate guanylyltransferase assay; format: functional; settings: 10 µM
[5] = molecular target: T2, Arginase-2, mitochondrial (Homo sapiens) (UniProt P78540); assay: in vitro enzyme assay to detect the production of urea directly proportional to the activity of Arginase II; format: functional; settings: 33.3 µM; note: in the data most compounds retested in dose-response had high values
T2 sequence (whole entry): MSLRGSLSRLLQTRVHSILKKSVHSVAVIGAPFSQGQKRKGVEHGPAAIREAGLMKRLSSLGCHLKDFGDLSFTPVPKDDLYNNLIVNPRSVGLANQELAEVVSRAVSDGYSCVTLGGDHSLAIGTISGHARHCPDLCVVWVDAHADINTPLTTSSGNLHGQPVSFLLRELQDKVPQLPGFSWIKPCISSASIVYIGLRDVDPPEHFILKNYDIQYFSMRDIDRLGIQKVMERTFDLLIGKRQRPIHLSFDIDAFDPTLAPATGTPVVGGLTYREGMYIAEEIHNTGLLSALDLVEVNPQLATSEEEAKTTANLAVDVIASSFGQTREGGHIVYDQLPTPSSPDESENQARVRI

[6] = molecular target: T3, Proteasome subunit beta (Trypanosoma cruzi) (UniProt O96673); assay: Trypanosoma cruzi proteasome chymotrypsin-like activity (TcProtChymo) assay.; note: in the data most compounds retested in dose-response had high values; format: functional; settings: 9.37 µM
T3 sequence (whole entry): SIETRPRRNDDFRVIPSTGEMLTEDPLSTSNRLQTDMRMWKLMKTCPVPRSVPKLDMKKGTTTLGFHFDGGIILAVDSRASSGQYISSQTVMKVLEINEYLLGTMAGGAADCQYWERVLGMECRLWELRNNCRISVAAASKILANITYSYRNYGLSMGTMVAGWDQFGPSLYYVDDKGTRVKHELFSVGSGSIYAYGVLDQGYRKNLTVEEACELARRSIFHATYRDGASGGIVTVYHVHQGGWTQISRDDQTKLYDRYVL

Homo sapiens = species on record: Homo sapiens; assay: To identify inhibition of the IFN signalling (Jak-Stat) pathway via expression of an eGFP reporter gene under the control of an IFN-stimulated response element (ISRE) containing MxA promoter.; format: functional; settings: 30 µM
[7] = molecular target: T4, Tyrosyl-tRNA synthetase, putative (Trypanosoma cruzi (strain CL Brener)) (UniProt Q4DSP6); assay: Trypanosoma cruzi tyrosyl tRNA synthetase (TcYRS) _High Tyrosine SOP; format: functional; settings: 30 µM; note: in the data most compounds retested in dose-response had high values
T4 sequence (whole entry): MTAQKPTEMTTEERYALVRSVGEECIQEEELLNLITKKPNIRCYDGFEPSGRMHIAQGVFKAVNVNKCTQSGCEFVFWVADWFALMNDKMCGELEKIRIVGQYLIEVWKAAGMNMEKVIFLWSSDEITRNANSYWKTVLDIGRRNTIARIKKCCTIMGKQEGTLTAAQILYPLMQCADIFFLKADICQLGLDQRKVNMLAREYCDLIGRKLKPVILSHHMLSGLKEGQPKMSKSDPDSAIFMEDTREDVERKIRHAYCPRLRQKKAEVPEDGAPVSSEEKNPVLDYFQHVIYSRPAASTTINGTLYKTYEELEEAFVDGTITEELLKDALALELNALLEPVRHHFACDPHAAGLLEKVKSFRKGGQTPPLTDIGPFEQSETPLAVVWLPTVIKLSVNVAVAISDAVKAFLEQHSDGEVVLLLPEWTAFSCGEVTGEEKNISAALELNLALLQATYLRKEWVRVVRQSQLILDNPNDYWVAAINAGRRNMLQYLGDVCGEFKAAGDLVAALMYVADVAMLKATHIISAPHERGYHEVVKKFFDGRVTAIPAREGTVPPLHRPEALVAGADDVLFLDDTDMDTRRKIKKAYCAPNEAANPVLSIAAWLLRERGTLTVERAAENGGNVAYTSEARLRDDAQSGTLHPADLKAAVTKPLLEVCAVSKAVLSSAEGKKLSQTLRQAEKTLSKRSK

[8] = molecular target: T4, Tyrosyl-tRNA synthetase, putative (Trypanosoma cruzi (strain CL Brener)); assay: Trypanosoma cruzi tyrosyl tRNA synthetase (TcYRS) SOP; format: functional; settings: 30 µM
[9] = molecular target: Chromo domain-containing protein 1 (Saccharomyces cerevisiae (strain ATCC 204508 / S288c) (Baker's yeast)) (UniProt P32657); assay: ScCHD-1 Enzyme Inhibition Assay; format: functional; settings: 30 µM; note: in the data most compounds retested in dose-response had high values
Chromo domain-containing protein 1 (Saccharomyces cerevisiae (strain ATCC 204508 / S288c) (Baker's yeast)), sequence (P32657 whole entry, the tested form may be a part): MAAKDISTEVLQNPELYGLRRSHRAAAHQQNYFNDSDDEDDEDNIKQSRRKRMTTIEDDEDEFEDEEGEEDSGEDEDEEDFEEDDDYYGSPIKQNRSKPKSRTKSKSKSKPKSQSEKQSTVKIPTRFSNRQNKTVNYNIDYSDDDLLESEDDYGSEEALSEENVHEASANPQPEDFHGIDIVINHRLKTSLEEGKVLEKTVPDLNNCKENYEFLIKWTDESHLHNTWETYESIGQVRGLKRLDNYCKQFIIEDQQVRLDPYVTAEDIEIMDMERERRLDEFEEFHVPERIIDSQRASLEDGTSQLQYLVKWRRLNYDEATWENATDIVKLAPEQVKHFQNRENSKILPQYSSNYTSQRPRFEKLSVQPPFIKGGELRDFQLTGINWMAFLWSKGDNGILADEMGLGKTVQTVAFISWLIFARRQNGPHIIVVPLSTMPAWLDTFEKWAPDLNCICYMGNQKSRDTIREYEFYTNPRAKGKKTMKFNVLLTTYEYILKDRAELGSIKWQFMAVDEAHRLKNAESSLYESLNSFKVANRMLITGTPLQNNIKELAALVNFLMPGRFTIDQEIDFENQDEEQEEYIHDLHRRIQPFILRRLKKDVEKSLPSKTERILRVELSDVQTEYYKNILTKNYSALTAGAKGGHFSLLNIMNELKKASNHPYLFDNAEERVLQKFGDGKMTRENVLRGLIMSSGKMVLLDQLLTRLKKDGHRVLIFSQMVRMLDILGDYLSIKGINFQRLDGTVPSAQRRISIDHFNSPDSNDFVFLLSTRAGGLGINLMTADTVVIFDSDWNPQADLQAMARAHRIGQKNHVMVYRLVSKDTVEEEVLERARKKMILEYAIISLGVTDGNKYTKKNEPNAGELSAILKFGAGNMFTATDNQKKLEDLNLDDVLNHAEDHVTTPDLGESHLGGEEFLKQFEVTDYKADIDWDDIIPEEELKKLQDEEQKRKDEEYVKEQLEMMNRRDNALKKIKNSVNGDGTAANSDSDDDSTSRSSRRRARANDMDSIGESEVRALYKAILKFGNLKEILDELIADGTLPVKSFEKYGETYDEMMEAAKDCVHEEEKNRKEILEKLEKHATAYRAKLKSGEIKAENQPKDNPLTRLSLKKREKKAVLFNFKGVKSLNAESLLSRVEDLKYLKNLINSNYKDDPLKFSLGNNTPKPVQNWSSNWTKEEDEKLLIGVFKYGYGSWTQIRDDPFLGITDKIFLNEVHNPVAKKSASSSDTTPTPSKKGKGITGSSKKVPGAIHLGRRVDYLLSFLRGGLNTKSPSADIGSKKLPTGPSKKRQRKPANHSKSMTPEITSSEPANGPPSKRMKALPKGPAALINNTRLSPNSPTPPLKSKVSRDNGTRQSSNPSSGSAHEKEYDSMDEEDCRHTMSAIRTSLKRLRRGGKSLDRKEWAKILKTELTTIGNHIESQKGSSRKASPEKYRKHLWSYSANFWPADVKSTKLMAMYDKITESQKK

Compound	Percent Effect [1]	Percent Effect [2]	Percent Effect [3]	Percent Effect [4]	Percent Effect (Trypanosoma cruzi)	Percent Effect [5]	Percent Effect [6]	Percent Effect (Homo sapiens)	Percent Effect [7]	Percent Effect [8]	Percent Effect [9]
Cn1cc(C(=O)Nc2ccc3c(c2)CN(C(=O)c2ccco2)CC3)nn1	-2.6%	7.79%	7.19%	9.07%	3.65%	-5.81%	7.66%	0.998%	4.23%	11.5%	-7.06%
COCCOCC(=O)Nc1ccc(Br)cc1F	-4.21%	10.5%	-1.83%	4.08%	3.8%	-5.92%	1.63%	9.23%	1.06%	7.79%	-2.27%
C1CC1c1nsc(N2CCN(C3CC3)CC2)n1	-5.35%	13.7%	2.89%	8.66%	5.49%	13.2%	13.3%	12.3%	6.45%	15%	-6.12%
CN(C)C1CCN(C(=O)NCc2ccc(Cn3cncn3)cc2)CC1	-4.29%	-5.41%	-5.16%	28.9%	9.85%	-2.38%	14.5%	6.43%	5.82%	17.1%	-10%
O=S(=O)(NCC1CCN(c2ccccn2)CC1)c1ccccc1F	-1.81%	23.4%	0.655%	-16.3%	3.25%	-5.81%	12%	14.5%	2.12%	14.1%	-12.6%
COc1ccccc1CC(=O)NCc1c(C)nc2cc(=O)[nH]n2c1C	-2.98%	0%	-13.8%	9.27%	3.01%	1.53%	8.02%	7.43%	4.41%	7.32%	-7.8%
COCCOc1ccc(NC(=O)C2CCCN(C(N)=O)C2)cn1 (stereo unspecified)	-4.58%	7.59%	0.0742%	4.56%	-6.33%	1.52%	5.82%	22.6%	-0.493%	-1.27%	-5.42%
Cn1ccnc1CN1CCCN(C(=O)c2ccc3c(c2)COC3)CC1	-5.22%	18.4%	0.632%	-6.65%	-6.44%	3.24%	7.7%	-1.32%	4.43%	11.1%	-7.65%
CCn1ncc(CN2CCc3c(nc(-c4cccnc4)[nH]c3=O)C2)c1C	-4.9%	5.33%	9.46%	2.36%	7.87%	0.699%	10.3%	2.75%	5.32%	11.5%	-4.43%
NC(=O)c1cnn2c1NCC(CNCCCOc1ccccc1F)C2 (stereo unspecified)	-2.54%	5.26%	0.424%	14.6%	3.38%	-1.15%	0.167%	2.29%	9.31%	12.2%	-10.9%
CCC(CC)NC(=O)Cn1nc(C)nc1-c1ccccc1	-4.52%	16.2%	-5.72%	3.26%	-6.32%	-1.2%	3.6%	21.4%	6.4%	11.1%	-8.07%
